In all, about 350,000 compounds went through this assay and about 1,600 (0.46%) were called active. Only a selection was taken, and actives are over-represented in it overall. Values without a mark were called inactive.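 Rule for the calls: active = every replicate reaching a set inhibition limit, whatever the replicate mean (cut at about 25% in these data); inconclusive = mean inhibition reaches that limit but some replicates miss it; inactive = the rest.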
What follows are compounds tested against Protein AF-9 (Homo sapiens) (UniProt P42568) (assay: MLL-AF4/AF9 protein interaction blockers – biochemical, AlphaScreen, biotin-AF4 peptide, FLAG-AF9, single point, primary screen (AID 651704;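 note: 0% = plate neutral control median and 100% = total signal loss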)). Conditions: biotin-AF4 peptide binding to FLAG-AF9, at 10 µM, hits give high values.
Protein AF-9 (Homo sapiens), sequence (P42568 whole entry, looked up): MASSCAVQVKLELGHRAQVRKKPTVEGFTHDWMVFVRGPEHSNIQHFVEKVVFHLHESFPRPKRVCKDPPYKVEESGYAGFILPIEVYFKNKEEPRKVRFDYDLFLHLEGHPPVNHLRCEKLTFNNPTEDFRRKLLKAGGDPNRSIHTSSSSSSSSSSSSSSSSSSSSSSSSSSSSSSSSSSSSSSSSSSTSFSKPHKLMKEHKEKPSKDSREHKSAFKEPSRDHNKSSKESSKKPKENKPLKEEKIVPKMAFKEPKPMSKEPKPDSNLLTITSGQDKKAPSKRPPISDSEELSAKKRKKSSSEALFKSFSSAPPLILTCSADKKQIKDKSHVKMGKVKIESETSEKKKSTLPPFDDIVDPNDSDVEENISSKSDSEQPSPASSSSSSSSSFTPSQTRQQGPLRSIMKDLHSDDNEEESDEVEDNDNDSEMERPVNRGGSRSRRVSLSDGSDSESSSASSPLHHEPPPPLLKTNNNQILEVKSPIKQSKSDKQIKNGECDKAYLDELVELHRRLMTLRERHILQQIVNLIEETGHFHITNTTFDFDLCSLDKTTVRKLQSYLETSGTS

Compound	inhibition
CC(C)C[C@@H](CO)N1CCN(Cc2ccc(O)cc2)CCC1=O	-1.96%
CN(C)C(=O)c1cccc(-c2ccc3c(c2)[C@H]2[C@H](CCN2S(=O)(=O)c2cn(C)cn2)[C@@H](CO)N3)c1	-3.61%
COc1ccc(NS(=O)(=O)c2cc3c(cc2C)N(C(C)=O)CCO3)cc1	52.8% (active)
CCN(CC)c1ccc(/C=N/Nc2nc(C)cc(C)n2)c(O)c1	79.7% (active)
COc1cccc(NC(=O)N[C@@H]2CC[C@H](CC(=O)NCc3ccccn3)O[C@H]2CO)c1	-1.32%
C[C@@H]1CN([C@H](C)CO)C(=O)c2cc(-c3ccc(F)cc3)cnc2O[C@@H]1CN(C)Cc1ccc(C(=O)O)cc1	-1.88%
CCN(CC(=O)Nc1ccc(NC(C)=O)cc1)C(=O)C1CC(=O)N(c2ccc3c(c2)OCCO3)C1 (stereo unspecified)	28% (active)
COc1ccc(C(=O)C2CCCN(Cc3cccn3-c3ccccn3)C2)c(C)c1 (stereo unspecified)	11.3%
C/C(=N\NC(=O)c1ccccc1F)c1ccccn1	-1.33%
Cc1cc(Nc2ccc(C(=O)N3CCCCC3)cc2)c2cccc(C)c2n1	-1.38%
COc1ccccc1NC(=O)N1CCCCN2[C@H](CO)[C@H](c3ccc(C#CC4CC4)cc3)[C@@H]2C1	6.56%
C[n+]1ccc(/C=C/c2c[nH]c3ccccc23)cc1	11.9%
COc1ccc2c3c(n(C)c2c1)[C@@H](CO)N(Cc1ccccc1)CC31CN(C(=O)C2CC2)C1	2.25%
COc1cc2c(cc1NC(=O)COC(=O)/C=C/c1ccccc1)oc1ccccc12	30.3% (active)
C[C@@H]1CN([C@H](C)CO)C(=O)c2c(c3ccccc3n2C)-c2ccccc2CO[C@H]1CN(C)Cc1ccc(F)cc1	-2.73%
COc1ccc(C(=O)COC(=O)c2ccc([N+](=O)[O-])s2)cc1OC	-0.958%
Cc1ccccc1C(=O)Nc1ccccc1NC(=O)c1ccccc1C	0.679%
C[C@H](CO)N1C[C@H](C)[C@H](CN(C)Cc2ccccc2)OCCCC[C@H](C)Oc2ccc(NC(=O)Cc3ccccc3)cc2C1=O	3.76%
CCOC(=O)c1[nH]ncc1CN1CCCC(C(=O)c2ccc(OC)cc2C)C1 (stereo unspecified)	-1.02%
CN(C)C(=O)C[C@@H]1C[C@@H]2c3cc(NC(=O)C4CCOCC4)ccc3O[C@@H]2[C@@H](CO)O1	-3.12%
CC(C)CC#Cc1cnc2c(c1)C(=O)N([C@@H](C)CO)C[C@@H](C)[C@@H](CN(C)C(=O)c1cccnc1)O2	-2.62%

Source: PubChem BioAssay AID651704 (Broad Institute, 2012)
